Screen size: about 650,000 compounds; about 5,900 (0.91%) were called active. This is one part of a sample in which actives are shown more often than they occur. Rule as the data show it: active = inhibition above about 50%; inactive = the rest.

Broadly, the inhibition is the relative decrease from the control value, in per cent.

Microphthalmia-associated transcription factor (Homo sapiens), sequence (O75030 whole entry, looked up): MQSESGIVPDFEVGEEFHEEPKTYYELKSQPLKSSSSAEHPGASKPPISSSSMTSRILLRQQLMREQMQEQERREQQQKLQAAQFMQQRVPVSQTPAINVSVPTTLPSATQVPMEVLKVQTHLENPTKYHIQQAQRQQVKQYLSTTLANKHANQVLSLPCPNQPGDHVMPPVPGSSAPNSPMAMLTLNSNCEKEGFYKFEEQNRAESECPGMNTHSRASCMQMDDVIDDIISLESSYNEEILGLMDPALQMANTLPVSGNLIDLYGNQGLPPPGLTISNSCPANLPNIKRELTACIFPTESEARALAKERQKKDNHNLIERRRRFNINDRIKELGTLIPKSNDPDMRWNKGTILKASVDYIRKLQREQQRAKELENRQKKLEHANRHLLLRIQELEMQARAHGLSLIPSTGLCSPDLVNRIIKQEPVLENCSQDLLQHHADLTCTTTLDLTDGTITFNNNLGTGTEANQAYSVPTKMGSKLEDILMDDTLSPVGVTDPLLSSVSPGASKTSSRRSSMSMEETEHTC

The experiment concerns the target Microphthalmia-associated transcription factor (Homo sapiens) (UniProt O75030). The experiment in a line: MITF inhibitors, primary screen, biochemical, AlphaScreen, human (AID 1259374).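 Also: 0% = vehicle wells with protein.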 To be noted: AlphaScreen MITF homodimerization, bead proximity signal; at 2.6 µM; active compounds read high. (In Alpha technology, singlet oxygen from a donor bead excites a nearby acceptor bead.)
Take `COCCn1nnnc1C(c1ccc2ncccc2c1)N1CCOCC1` (centres undefined): the inhibition is 12% (inactive).

Take `CCOc1cc(CN2CCN(C(=O)c3ccccc3F)CC2)ccc1OC`: the inhibition is 34.4% (inactive). Under `CCN(CC)C(=O)C1CCCN(Cc2cccc(Cl)c2)C1` (centres undefined) stands 55.2% (active); under `CCC(C(=O)N1CCN(C(=O)C(CC)c2ccccc2)CC1)c1ccccc1` (centres undefined), 6.26% (inactive); under `O=C(OCC(=O)N1CCN(C(=O)c2ccco2)CC1)c1ccc(O)cc1`, -0.03% (inactive). With `c1ccc(-c2ccccc2OCCNCCN2CCOCC2)cc1`, the inhibition was 58.3% (active). For the compound `CCN(CC)c1ccc(NC(=O)c2ccc(OC)cc2)c(C)c1`, the inhibition is -6.58% (inactive). On to `Cc1cc(Br)ccc1OCCN1CCNCC1`, for which the inhibition is 36.3% (inactive).

As to `COc1ccccc1NC(=O)CN1C(=O)C2CC=C(Cl)CC2C1=O` (centres undefined), the inhibition was 2.72% (inactive).

Consider `Cc1cc(NC(=O)CCC(=O)N(CC(=O)NC2CCCC2)c2ccc(F)cc2)no1`, for which the inhibition was -6.06% (inactive). `COc1cccc(CCNC(=O)CC2C(=O)NCCN2Cc2cccc(C(F)(F)F)c2)c1` (centres undefined): the inhibition is 10.1% (inactive). The result for `Nc1nccc(-c2ccc3nc(C4COc5ccc(Br)cc5C4)[nH]c3c2)n1` (centres undefined) reads 8.16% (inactive); that for `Cc1cc2c(cc3c(=O)n(CC(=O)N4CCCCCC4)nc(C)n32)s1`, 19.7% (inactive); that for `CC1CN(C(=O)COC(=O)c2cc(O)c(O)c(O)c2)CC(C)O1` (centres undefined), 54.2% (active). Under `Cc1ccc(S(=O)(=O)N/N=C/c2cccnc2)cc1[N+](=O)[O-]` stands -30.1% (inactive); under `COc1cc(CN2CCCC(CO)C2)c([N+](=O)[O-])cc1OC` (centres undefined), 12.4% (inactive); under `c1cc2c(cc1CN1CCN(C3CCCCC3)CC1)OCO2`, 60.9% (active). As for `COc1cc2nc(-c3cccc(C(C)=O)c3)nc(N)c2cc1OC`, the inhibition is 60.9% (active). For the compound `CC(C)C(=O)NC(NC(=S)Nc1ccccc1C(=O)O)C(Cl)(Cl)Cl` (centres undefined), the inhibition is 9.89% (inactive).

Consider `CN(Cc1cccs1)C(=O)CC1(c2cccc(F)c2)CC(=O)N(C2CCCC2)C1=O` (centres undefined), for which the inhibition was 7.07% (inactive). The result for `O=CN1CCN(S(=O)(=O)c2ccccc2[N+](=O)[O-])CC1` reads -7.16% (inactive). `O=[N+]([O-])c1ccccc1S(=O)(=O)N1CCN(C2Cc3ccccc3C2)CC1`: the inhibition was 52.9% (active).

On to `CO[C@@H](C1CCCCC1)[C@@H](C)[C@H](OCc1cccc(Br)c1)[C@@H](C)CO`, for which the inhibition was -6.84% (inactive). As for `c1ccc(-c2nnc3sc(-c4ccc5c(c4)OCCO5)nn23)cc1`, the inhibition is -0.82% (inactive).

Source of the values: PubChem BioAssay AID1259374 (The Scripps Research Institute Molecular Screening Center, 2018).
